Screens deposited in PubChem BioAssay by The Scripps Research Institute Molecular Screening Center.
PRMT1 FP inh: blocks human protein arginine methyltransferase 1 | Q99873 | recombinant PRMT1, activity-based probe fluorescence polarization | inhibition, % at 2.79 µM | 370,000 tested, 1.3% active | AID 652257;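 active = inhibition above about 21% made by adding two undisclosed values, limit read from the data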
LEDGF integ inh: blocks HIV-1 LEDGF/p75-dependent DNA integration. AID 743269. TR-FRET IN-LEDGF/p75 DNA integration, Eu/Cy5. inhibition, % at 3.7 µM. 370,000 tested, 0.64% active;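 active = inhibition above the screen-wide mean plus 3 SD, cut at about 13% in these data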;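 also: signal is the Cy5 over europium emission ratio at 671 and 618 nm; 0% = plate median of compound wells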
rCAG RNA binder: molecules binding r(CAG) RNA repeats; r(CAG) RNA repeat, TO-PRO-1 dye displacement fluorescence; 370,000 tested, 1.3% active; AID 651821; inhibition, % at 3 µM;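 active = inhibition above the plate cutoff, the mean of all test compounds on that plate plus 3 SD, cut at about 35% in these data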;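 also: 0% = DMSO alone and 100% = 100 µM mitoxantrone as full dye displacement; higher means more dye released from RNA so lower well fluorescence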
UHRF1 MBD2 ctr: human UHRF1 methylated DNA binding inhibitors; Q96T88; 370,000 tested, 0.75% active; inhibition, % at 4.4 µM; AID 687016; UHRF1 binding to methylated oligo, TR-FRET;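 also: UHRF1 SRA domain binding a hemimethylated CpG hairpin DNA probe; 0% = median of test compound wells and 100% = reference inhibitor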
ABHD5 PLIN5 PPI: ABHD5-PLIN5 protein interaction inhibition | Q00G26+Q8WTS1 | Split G. princeps luciferase complementation, luminescence, 4 h | inhibition, % at 4 µM | 360,000 tested, 0.78% active;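 active = inhibition above the mean inhibition across every tested compound plus 3 SD, cut at about 22% in these data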;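 also: 0% = DMSO only wells and the 100% control is not disclosed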
MBD2 inh: blocks human MBD2 binding to methylated DNA; Q9UBB5; AID 686964; TR-FRET, MBD2 binding to methylated oligonucleotide; 370,000 tested, 0.31% active; inhibition, % at 4.4 µM; in the data active = inhibition above about 13%
Target sequence (Q9UBB5 whole entry, looked up): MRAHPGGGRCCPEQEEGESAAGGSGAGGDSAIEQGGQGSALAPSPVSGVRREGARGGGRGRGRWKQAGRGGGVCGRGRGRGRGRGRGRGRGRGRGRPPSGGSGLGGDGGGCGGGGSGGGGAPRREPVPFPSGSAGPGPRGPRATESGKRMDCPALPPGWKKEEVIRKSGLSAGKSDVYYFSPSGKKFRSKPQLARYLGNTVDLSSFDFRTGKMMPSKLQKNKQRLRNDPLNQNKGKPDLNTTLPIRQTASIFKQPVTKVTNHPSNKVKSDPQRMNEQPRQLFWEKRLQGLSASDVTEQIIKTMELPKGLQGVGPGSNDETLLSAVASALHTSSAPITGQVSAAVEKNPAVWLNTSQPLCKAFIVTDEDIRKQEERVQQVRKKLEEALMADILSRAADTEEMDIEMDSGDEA
ABHD5 PLIN5 conf: confirmation of human ABHD5-PLIN5 interaction inhibitors. 2,200 tested, 67% active. shares compounds with ABHD5 PLIN5 PPI. inhibition, % at 4 µM. biochemical ABHD5-PLIN5 interaction, luminescence; in the data active = inhibition above about 23%;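 also: 0% = DMSO vehicle wells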
HNF4 split-luc: counter-screen for ABHD5-PLIN5 inhibitors: HNF4 split-luciferase; shares compounds with ABHD5 PLIN5 PPI; HNF4 dimerization, luminescence, biochemical; inhibition, % at 4 µM; 2,200 tested, 77% active; AID 651674;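 active = mean inhibition across replicate wells exceeding the computed hit threshold, cut at about 13% in these data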;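 also: light from luciferase halves that rejoin when HNF4 fusion proteins dimerize; 0% = DMSO only wells and the 100% control is not given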
rCAG bind conf: r(CAG) RNA repeat binding, confirmation. shares compounds with rCAG RNA binder. TO-PRO-1 dye displacement fluorescence. inhibition, % at 3 µM. 4,300 tested, 70% active. AID 652065;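 active = inhibition above a per-plate cutoff, the mean inhibition of sample wells plus 3 SD, cut at about 35% in these data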;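 also: loss of TO-PRO-1 fluorescence as compound displaces dye from 1x1 AA loop RNA; 0% = DMSO only wells and 100% = 100 µM mitoxantrone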
DNA CAG counter: disrupts DNA CAG TO-PRO-1 complex, flagging rCAG hits. d(CAG) DNA oligo TO-PRO-1 dye displacement, fluorescence. shares compounds with rCAG RNA binder. inhibition, % at 3 µM. AID 652068. 4,300 tested, 94% active;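 active = inhibition above its plate's cutoff, the mean test-well inhibition plus 3 SD, cut at about 4.8% in these data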;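 also: 0% = DNA dye mix with DMSO and 100% = 100 µM mitoxantrone; hits displace the dye from DNA and so lower well fluorescence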
PRMT1 confirm: confirmation of human PRMT1 inhibitors. recombinant His-PRMT1, activity-based probe fluorescence polarization. 3,300 tested, 42% active. inhibition, % at 2.79 µM. shares compounds with PRMT1 FP inh;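 active = mean inhibition across replicates above the hit cutoff derived for the earlier primary screen, cut at about 22% in these data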
UHRF1 ctr MBD2: inhibits human UHRF1 binding to methylated oligonucleotide, MBD2 counter-screen; 1,000 tested, 25% active; TR-FRET; inhibition, % at 4.4 µM; shares compounds with MBD2 inh;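 also: UHRF1 SRA domain binding a labeled hemimethylated CpG hairpin DNA; 0% = vehicle only and 100% = reference inhibitor with vehicle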
MBD2 DBD conf: confirmation of human MBD2-DBD methylated oligonucleotide binding inhibitors; shares compounds with MBD2 inh; TR-FRET MBD2-DBD binding to methylated oligonucleotide; inhibition, % at 4.4 µM; 1,000 tested, 26% active; AID 720531; in the data active = inhibition above about 14%
IN multimer act: HIV-1 integrase multimerization activation, counter-screen; shares compounds with LEDGF integ inh; TR-FRET HIV-1 integrase multimerization, biochemical; activation, % at 7.7 µM; 2,000 tested, 17% active; in the data active = activation above about 8.9%
TR-FRET interf: counter-screen for LEDGF/p75 integration inhibitors: TR-FRET optical interference | shares compounds with LEDGF integ inh | 2,000 tested, under 10 active | inhibition, % at 7.7 µM | TR-FRET optical interference counterscreen, HIV-1 IN multimerization;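 active = inhibition above the mean over all tested compounds plus 3 SD, which no compound reached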;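 also: 0% = integrase with antibodies and DMSO and 100% = antibodies without integrase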
IN-LEDGF confirm: LEDGF/p75-dependent HIV-1 integration inhibition, confirmation. shares compounds with LEDGF integ inh. TR-FRET LEDGF/p75-dependent HIV-1 integration, biochemical. inhibition, % at 3.7 µM. 2,000 tested, 36% active. AID 1053136; in the data active = inhibition above about 14%
An asterisk follows results filed as active; · = no result shown. Most compounds without a hit are left out; they make up all but 4.1% or so of the library. Rule as the data show it, unless noted: active = inhibition above about 21%; inactive = the rest.

SMILES	PRMT1 FP inh	LEDGF integ inh	rCAG RNA binder	UHRF1 MBD2 ctr	ABHD5 PLIN5 PPI	MBD2 inh	ABHD5 PLIN5 conf	HNF4 split-luc	IN multimer act	TR-FRET interf	IN-LEDGF confirm	others
CCC(C)NC(=O)c1ccc(CSCc2ccccc2Cl)o1 (configuration not stated)	2	-1	-8	-3	-1	3	·	·	·	·	·
CCC(=O)Nc1ccc(C(=O)OCc2ccccc2)cc1	1	-1	-4	0	5	-1	·	·	·	·	·
COC(=O)c1oc2c(c1C)C(=O)CCC2	0	-6	-4	3	10	2	·	·	·	·	·
O=C(NCCCO)c1ccc2nc(-c3ccco3)c(-c3ccco3)nc2c1	34*	53*	22	17	25*	-5	67*	68*	50*	-178	70*	PRMT1 confirm=44*
CC(C)(C)C(=O)Nc1ccc(/C=C/C(=O)c2ccco2)cc1	0	34*	-2	-4	37*	-4	61*	44*	0	-1	-3
O=c1[nH]c(=S)[nH]c2c1C(c1ccc(Br)cc1)c1c([nH]c(=S)[nH]c1=O)O2	45*	83*	87*	107*	-1	105*	·	·	·	·	·	rCAG bind conf=84*;DNA CAG counter=48*;UHRF1 ctr MBD2=104*;MBD2 DBD conf=88*
O=C(CCN1C(=O)/C(=C/c2ccc3c(c2)OCO3)SC1=S)Nc1cccc(C(=O)O)c1	-3	4	10	-3	2	-3	·	·	·	·	·
O=C1C(=Cc2ccco2)CCCC1=Cc1ccco1	29*	61*	22	52*	39*	15*	53*	63*	1	-2	58*
O=C(C(=O)N1CCN(S(=O)(=O)c2cccc(C(F)(F)F)c2)CC1)c1cccc(C(F)(F)F)c1	5	1	0	3	·	3	·	·	·	·	·
COC(=O)COc1ccc(C2Nc3c(Cl)ccc(C(=O)O)c3C3C=CCC32)cc1 (configuration not stated)	69*	66*	76*	46*	23*	18*	15	28*	-1	5	21*	rCAG bind conf=49*;DNA CAG counter=17*;PRMT1 confirm=29*;UHRF1 ctr MBD2=12;MBD2 DBD conf=4
Oc1c(CN2CCOCC2)cc(CN2CCOCC2)c(O)c1CN1CCOCC1	72*	20*	11	-5	55*	-2	79*	108*	2	-8	-2	PRMT1 confirm=77*
CC1(C)Cc2c(C#N)c(N3CCN(C(=O)c4ccco4)CC3)nc(-c3ccco3)c2CS1	-2	1	2	-2	4	-9	·	·	·	·	·
COCC(=O)N1CC[C@H]2[C@@H]1c1cc(-c3cccc(OC)c3)ccc1N(C)[C@H]2CO	2	0	4	-2	·	-1	·	·	·	·	·
Cc1cc(NC(=O)c2ccc(Cl)cc2)no1	-1	-2	-3	0	0	3	·	·	·	·	·
COC(=O)[C@]12C[C@H](CC(=O)N3CCOCC3)C(=O)N(Cc3ccco3)C1=C[C@H](C(C)(C)C)O[C@@H]2C	-3	2	-1	5	·	1	·	·	·	·	·
NC1=NC(=O)/C(=C/c2ccc(Cl)cc2Cl)S1	1	-1	5	0	3	-3	·	·	·	·	·
O=C1S/C(=C\C=C\c2ccco2)C(=O)N1c1ccc(O)cc1	31*	31*	38*	10	49*	4	33*	49*	17*	-60	28*	rCAG bind conf=18;DNA CAG counter=9.9*;PRMT1 confirm=4
CCCCc1c(O)nc(SCC(=O)Nc2ccc(C)cc2)n(-c2ccc(OC)cc2)c1=O	9	-9	5	2	-5	3	·	·	·	·	·
COc1cc(/C=C/C=C2/CC/C(=C/C=C/c3ccc(O)c(OC)c3)C2=O)ccc1O	54*	92*	80*	58*	26*	31*	62*	68*	26*	-131	54*	PRMT1 confirm=13;UHRF1 ctr MBD2=16;MBD2 DBD conf=7
N#Cc1ccc(S(=O)(=O)N2CCCc3nc(-c4ccccc4)ccc32)cc1	-1	-1	3	-2	·	-7	·	·	·	·	·
COC(=O)c1cc2c(c3c4ccccc4n(S(=O)(=O)c4ccc(OC)cc4)c13)C(=O)N(Cc1ccc(N(C)C)cc1)C2	-1	4	15	-1	·	6	·	·	·	·	·
CC(=O)OC[C@]12CC[C@H]3[C@@](C)(CC[C@H]4C(C)(C)CCC[C@]34C)[C@@H]1CC(C1=CC(=O)OC1O)O2 (some centres not stated)	18	20*	18	4	100*	5	103*	103*	-3	13	63*
Cc1cc(C)n(-c2ncc3c(n2)N(CCO)CCOC3=O)n1	-1	-2	-2	-1	-5	2	·	·	·	·	·
O=C1OC(c2ccc(Cl)cc2)=N/C1=C\C=C\c1ccco1	39*	36*	11	40*	53*	14*	18	17*	-1	4	-1	PRMT1 confirm=3;UHRF1 ctr MBD2=11;MBD2 DBD conf=0
COc1ccc(-c2cc(NC(=O)Cc3c[nH]c4ccccc34)ccc2Nc2cccnc2)cc1F	2	-3	13	-1	·	2	·	·	·	·	·
